# Data taken from article PMC7826789 (International Journal of Molecular Sciences, 2021).
# Columns and labels:
# Conditions in all cases: Compound Concentration (nM):1000
# INSRR = test system: INSRR
# INSR = test system: INSR
# IRAK1 = test system: IRAK1
# IRAK3 = test system: IRAK3
# IRAK4 = test system: IRAK4
# ITK = test system: ITK
# [1] = test system: JAK1(JH1domain-catalytic)
# [2] = test system: JAK1(JH2domain-pseudokinase)
# [3] = test system: JAK2(JH1domain-catalytic)
# [4] = test system: JAK3(JH1domain-catalytic)
# 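Further: KINOMEscan scanMAX binding as percent activity remaining versus control; lower means stronger binding.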
Structure (SMILES),Percent Control (INSRR),Percent Control (INSR),Percent Control (IRAK1),Percent Control (IRAK3),Percent Control (IRAK4),Percent Control (ITK),Percent Control [1],Percent Control [2],Percent Control [3],Percent Control [4]
C/C(Nc1ccc(S(N)(=O)=O)cc1)=C1/C(=O)Nc2ccccc21 [GW335962X],100%,66%,82%,88%,91%,100%,100%,61%,73%,52%
CC(C)COC(=O)c1ccc2c(c1)/C(=C/Nc1ccc(S(N)(=O)=O)cc1)C(=O)N2 [GW416981X],100%,100%,50%,100%,100%,100%,100%,56%,63%,14%
COc1cc(C)c(N(C)C(=O)CN(C)C)cc1Nc1nc(Nc2cccc(F)c2C(N)=O)c2cc[nH]c2n1 [GSK2219385],2.9%,4.3%,95%,97%,95%,99%,88%,81%,100%,92%
CCc1ccc(Oc2nccc(-c3c(-c4ccc(F)cc4)ncn3C3CCNCC3)n2)cc1 [SB-242719],100%,77%,95%,95%,88%,100%,95%,100%,90%,100%
COc1cccc(-c2c[nH]c3c(N/N=C/c4ccncc4)ncnc23)c1 [GW814408X],100%,93%,23%,76%,59%,96%,75%,80%,31%,18%
COc1ccc2cc(-c3c(-c4ccncc4)nc(-c4ccc(S(C)(=O)=O)cc4C)n3C)ccc2c1 [SB-633825],89%,100%,68%,75%,81%,60%,100%,75%,72%,63%
COc1cc2ncn(-c3cc(O[C@H](C)c4ccccc4Cl)c(C(N)=O)s3)c2cc1OC [GSK237701A],100%,100%,64%,70%,98%,82%,100%,70%,46%,100%
C[C@@H](Oc1cc(-n2cnc3ccc(OC4CCN(C)CC4)cc32)sc1C(N)=O)c1ccccc1Cl [GSK579289A],90%,64%,73%,83%,94%,77%,100%,75%,75%,7.2%
CCS(=O)(=O)c1ccc(OC)c(Nc2ncc(-c3cccc(F)c3)o2)c1 [GW621970X],100%,100%,48%,100%,61%,100%,100%,98%,100%,75%
O=C1Nc2ccc(C(=O)c3ccco3)cc2C1=Cc1cc(Cl)c(O)c(Cl)c1 [GW406108X],100%,91%,86%,100%,64%,100%,100%,7.3%,47%,2.1%
COc1cc2ncnc(Nc3ccc4c(cnn4Cc4ccccc4)c3)c2cc1OC.Cl [GW282449A],100%,100%,100%,100%,100%,100%,100%,92%,100%,100%
COc1cccc(-n2ncc3c(N/N=C/c4ccncc4)ncnc32)c1 [GW784752X],100%,100%,37%,0%,99%,100%,100%,96%,66%,83%
COc1cc(C=NNc2ncnc3c2cnn3-c2ccccc2)ccc1O [GW513184X],100%,100%,43%,28%,72%,100%,100%,84%,72%,81%
CN(C)CCNC(=O)Nc1ccc(N(C)c2ccnc(Nc3ccc(CS(C)(=O)=O)cc3)n2)cc1.Cl [GW830900A],99%,75%,59%,31%,80%,83%,100%,33%,30%,40%
NS(=O)(=O)c1ccc(N/N=C2\C(=O)Nc3ccc(C(=O)NCc4ccncc4)cc32)cc1 [GW300657X],89%,100%,71%,91%,96%,99%,88%,50%,64%,37%
COc1ccc(COc2ccc(Cc3cnc(N)nc3N)cc2OC)cc1 [GW632580X],100%,69%,99%,100%,95%,89%,100%,89%,92%,77%
NS(=O)(=O)c1ccc(N/N=C2\C(=O)Nc3ccc(Cl)cc32)cc1 [GW280670X],100%,100%,100%,100%,100%,100%,100%,80%,100%,100%
Cl.O=C(Nc1ccc(Oc2ccc3[nH]c(NC(=O)c4ccco4)nc3c2)cc1)Nc1cc(C(F)(F)F)ccc1F [GW683134A],100%,88%,91%,100%,89%,97%,100%,90%,94%,87%
Cl.O=S1CCN(Cc2ccc(-c3ccc4ncnc(Nc5ccc(OCc6ccccc6)c(F)c5)c4c3)o2)CC1 [GW576924A],100%,100%,100%,100%,100%,100%,100%,89%,100%,100%
CC1=C(C(=O)Nc2ccc3[nH]ncc3c2)C(c2ccc3ccccc3c2)CC(=O)N1 (centres unmarked) [GSK270822A],100%,100%,72%,67%,100%,75%,82%,90%,9.6%,3.4%
